# CHRM1 antagonist: human M1 muscarinic receptor antagonists, primary screen, CHO-K1 cells, Fluo-8 calcium fluorescence, 1536-well; inhibition, % at 3 µM; CHO-K1 hM1, ACh EC80 antagonist; Muscarinic acetylcholine receptor M1 (Homo sapiens), P11229; hit rate 1.3% among 360,000;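 active = percent inhibition above its own plate's cutoff, namely the mean of that plate's compound wells plus 3 SD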;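 also: peak over basal fluorescence ratio during 140 s after agonist addition; 0% = ACh EC80 plus DMSO and 100% = DMSO alone without agonist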
# Target sequence (P11229 whole entry, looked up): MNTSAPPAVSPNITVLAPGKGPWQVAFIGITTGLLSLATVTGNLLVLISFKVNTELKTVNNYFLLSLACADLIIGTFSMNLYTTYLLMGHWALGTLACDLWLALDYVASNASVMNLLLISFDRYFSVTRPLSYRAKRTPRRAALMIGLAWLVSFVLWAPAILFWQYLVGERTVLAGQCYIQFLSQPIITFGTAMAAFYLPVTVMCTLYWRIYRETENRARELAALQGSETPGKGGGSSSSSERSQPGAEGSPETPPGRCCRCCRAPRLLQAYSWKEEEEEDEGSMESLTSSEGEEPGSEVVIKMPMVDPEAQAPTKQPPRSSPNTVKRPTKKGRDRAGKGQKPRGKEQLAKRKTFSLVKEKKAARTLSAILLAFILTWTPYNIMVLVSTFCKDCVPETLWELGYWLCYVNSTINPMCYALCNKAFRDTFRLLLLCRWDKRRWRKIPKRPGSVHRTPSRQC
# CHO-K1 Ca PAM: nonselective calcium activators in parental CHO-K1 cells, primary screen, counter-screen for M1 PAM project, cell-based, Fluo-8 calcium fluorescence, full deck, 1536-well. hit rate 0.02% among 360,000. ATP EC20; 0% at ATP EC20, 100% at ATP max. activation, % at 3 µM. AID 602247, 2012;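 active = activation above the run cutoff, the mean activation of all test compounds plus 3 SD, cut at about 40% in these data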;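 also: peak over basal fluorescence ratio in a 140 s read after ATP addition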
# M1 ag parental: counter-screen for M1 agonists: effect in parental CHO-K1 cells | activation, % at 3 µM | hit rate 0.48% among 360,000 | Fluo-8 calcium fluorescence; scaled to maximal ATP response, vehicle zero; in the data active = activation above about 15%;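 also: untransfected CHO-K1 host cells lacking M1 receptor as counterscreen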
# CHO-K1 Ca antag: nonselective inhibitor or artifact in parental CHO-K1 cells. AID 602250. ATP-induced calcium, Fluo-8 fluorescence. inhibition, % at 3 µM. hit rate 0.6% among 360,000;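 active = inhibition above a per-plate cutoff, the plate's mean sample inhibition plus 3 SD, cut at about 24% in these data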;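 also: 0% = DMSO plus EC80 ATP and 100% = DMSO alone without ATP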
# M1 PAM: human M1 muscarinic receptor positive allosteric modulators, primary screen, CHO-K1 cells, Fluo-8 calcium fluorescence, 1536-well; Muscarinic acetylcholine receptor M1 (Homo sapiens), P11229; CHO-K1 hM1, ACh EC20; 0% = ACh EC20, 100% = maximal ACh; activation, % at 3 µM; hit rate 0.088% among 360,000; in the data active = activation above about 19%, passing the limit was not always enough
# CHRM1 agonist: human M1 muscarinic receptor agonists, primary screen, Fluo-8 calcium fluorescence, CHO-K1 cells, HTS | Muscarinic acetylcholine receptor M1 (Homo sapiens), P11229 | CHO-K1 hM1, agonist mode; 0% DMSO, 100% acetylcholine EC100 | activation, % at 3 µM | hit rate 0.33% among 360,000;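 active = activation above the run's mean compound activation plus 3 SD, cut at about 16% in these data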;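 also: peak over basal fluorescence ratio within a 140 s kinetic read after compound addition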
# Numbers without * were called inactive; . = not tested or not shown. Sampled rows, rich in hits. Any-hit rate of the full collection: about 2.3%.
SMILES,CHRM1 antagonist,CHO-K1 Ca PAM,M1 ag parental,CHO-K1 Ca antag,M1 PAM,CHRM1 agonist
O=C1NC(Cc2ccc(O)cc2)c2nc3cc(F)c(F)cc3c(=O)n2-c2cc3ccccc3cc21 (stereo not given),24.9,-10.1,1.4,35.5*,-16.2,-3.0
c1ccc(CSc2ccc(-c3ccccn3)nn2)nc1,3.1,-18.7,1.1,-7.8,-1.0,-6.2
O=C(NC(NC(=S)Nc1ccc(Cl)c(Cl)c1)C(Cl)(Cl)Cl)c1ccco1 (stereo not given),21.8,-6.3,10.2,29.0*,-9.3,0.7
O=C(NN1C(=O)/C(=C/c2ccc(O)cc2)SC1=S)c1ccccc1O,14.2,-6.2,4.7,-6.2,-1.8,10.9
COc1ccc(S(=O)(=O)N(C)CC(=O)NCC2CCCO2)cc1OC (stereo not given),-15.1,-7.7,0.4,-4.5,13.8,0.4
O=[N+]([O-])c1cccnc1N1CCC(c2cc(-c3cccc(C(F)(F)F)c3)n[nH]2)CC1,22.3*,-4.0,0.3,5.8,-14.4,-7.0
c1cc2c(cc1CN1CCN(C3CCCCCC3)CC1)OCO2,63.5*,3.4,0.3,-14.6,-25.2,-10.0
Clc1nc(NCCc2ccccc2)c2cn[nH]c2n1,-0.1,-20.8,1.2,3.7,5.5,1.0
Cc1ccc(C(=O)OCC(=O)NC(=O)c2ccc(C(C)(C)C)cc2)c(O)c1,33.5*,-8.3,-0.3,14.8,-12.1,1.3
CCCCCOc1ccc(C(=O)CCC(=O)N2CCCC2)cc1,22.3*,2.8,9.1,-11.6,-19.3,-10.9
Cc1cc2nc3c(=O)n(CCc4ccccc4)c(=O)[nH]c3nc2cc1N,10.4,10.4,26.0*,2.1,0.3,9.7
O=C(O)c1cccc(S(=O)(=O)N(Cc2ccccc2)c2cccc(C(F)(F)F)c2)c1,-12.4,2.9,1.1,-4.4,8.0,-7.5
CCCS(=O)(=O)NC(=O)C1(C)CCCN(C(=O)c2c(C)noc2C)C1 (stereo not given),-20.9,-8.2,0.3,-5.8,6.6,-1.3
COCc1ccc(C(=O)N(C)CC2CCCN(CCc3ccc(OC)cc3)C2)o1 (stereo not given),52.1*,-4.2,0.1,-12.0,-22.1,-5.0
CC(C)C[C@H]1CNC(=O)C(=O)N1C[C@@H]1CCCN1C[C@H](Cc1ccccc1)N1C[C@H](Cc2ccccc2)N(CC2CCCCC2)C(=O)C1=O,.,10.0,0.2,4.0,.,.
Cc1cccc(NC(=S)NNc2cccc(Cl)c2)c1,-14.6,5.9,-0.1,3.0,13.0,-1.2
CCN(CC)CCNC(=O)c1ccc(NC(=O)c2ccc(C(=O)c3ccccc3)cc2)cc1,12.4,22.4,1.6,-9.8,-14.4,-8.1
Cc1ccc(O)c(NC(=O)c2ccc3c(c2)C(=O)N(Cc2cccnc2)C3=O)c1,29.8,-25.3,8.5,33.0*,0.8,8.3
CCN(CC(=O)NCc1ccc(Cl)cc1)C(=O)c1cccc(S(=O)(=O)Nc2ccc(OC)cc2)c1,5.3,-4.8,2.9,-9.3,2.5,-3.1
O=C(CCCCCNC(=O)N1CCn2c1nc1ccccc12)N[C@@H](Cc1ccccc1)C(=O)O,-10.1,13.1,-0.1,-1.4,6.8,-1.8
Cc1ccn2c(=O)c(NC(=O)COc3ccccc3)c(C)nc2c1,-14.6,-3.2,0.4,19.6,12.7,-0.7
c1ccc(C2[C@H]3CN(CC4CCCCC4)[C@H](c4ccccc4)C34CC2(c2ccccc2)C4)cc1 (stereo not given in full),7.8,13.0,0.8,-10.6,-10.4,-9.2
CNS(=O)(=O)c1ccc(NC(=O)c2cc(-c3ccncc3)nc3ccc(Cl)cc23)cc1,-10.9,-9.7,-0.2,8.2,9.1,-2.9
O=C(NCCN1CCOCC1)c1ccc2c(c1)N(Cc1ccc(Cl)cc1)C(=O)CS2,28.2*,-2.9,3.0,-22.9,-29.3,-10.9
COc1ccc(-c2nn(-c3ccccc3)cc2/C=N/NC(=O)c2ccc(Br)o2)cc1,43.9*,10.1,3.3,-9.2,-17.1,3.7
SMILES,CHRM1 antagonist,CHO-K1 Ca PAM,M1 ag parental,CHO-K1 Ca antag,M1 PAM,CHRM1 agonist
COc1cc(CN(CCN(C)C)Cc2ccccc2)ccc1OCc1ccccc1,51.3*,-3.7,0.6,10.6,-23.5,-8.5
O=C1NC[C@H](Cc2ccccc2)N(C[C@H]2CCCN2C[C@H](Cc2ccc(O)cc2)N2C[C@H](Cc3ccc(O)cc3)N(CC3CCCCCC3)C(=O)C2=O)C1=O,14.9,-7.4,0.4,-2.7,-7.3,-7.4
O=c1c2cn(Cc3ccccc3)c3ccccc3c-2nn1Cc1ccc(F)cc1Cl,-9.1,-2.2,0.5,-9.2,30.7*,20.1*
COc1ccc(CC(=O)NC(C)c2nnc(SCC(=O)Nc3nc(C)cs3)n2C)cc1 (stereo not given),4.9,-6.4,-0.1,30.6*,8.8,-3.8
COc1cc(CN2CCCC(C(=O)c3ccc(C(C)(C)C)cc3)C2)cc(OC)c1O (stereo not given),9.0,-3.6,0.5,-6.8,-15.3,-9.6
CNC(C)C(=O)NC(C(=O)NC(C)C(=O)NNc1ccccc1)C(C)C (stereo not given),-7.4,9.2,-0.1,0.7,-0.3,-1.6
COc1ccccc1/C=N/NC(=O)c1ccc2c(c1)OCO2,-8.4,13.1,1.4,-8.6,4.7,-3.7
COc1ccc(CCN=C(N)NS(=O)(=O)c2ccc(C)cc2)cc1OC,-5.0,9.4,0.0,2.9,2.9,-5.2
CCOC(=O)Nc1ccc2c(c1)N(C(=O)CCN(C)C)c1ccccc1S2,51.1*,20.4,0.4,-4.2,-21.7,-4.9
COc1cc(/C=C2\SC(=S)N(C(Cc3ccccc3)C(=O)O)C2=O)ccc1O (stereo not given),-1.5,-8.1,15.2*,2.9,0.9,7.4
CCC(C)c1ccc(C(C)NC(=S)NCc2ccc(F)cc2)cc1 (stereo not given),34.4*,-2.2,1.5,-0.2,-17.3,-5.6
CN1CCN(c2ccc(NC(=S)NC(=O)c3cccc4c(Br)cccc34)cc2)CC1,20.4,19.9,1.7,-17.1,-12.0,-4.6
O=C(Nc1ccc(Cl)cn1)Nc1ccc(Cl)cn1,-5.4,24.6,2.2,-3.4,4.7,-5.6
CCn1c(SCc2ccc(C(=O)Nc3cc(C)cc(C)c3)cc2)nnc1-c1ccncc1,31.3*,10.5,4.1,5.5,-7.7,2.5
O=C(Nc1cc(S(=O)(=O)N2CCOCC2)ccc1Cl)C1CCC1,27.2*,-23.7,0.5,6.9,-8.4,-2.5
O=C(Nc1cccc(C(F)(F)F)c1)C1CCN(S(=O)(=O)c2ccc(N3CCCC3=O)cc2)CC1,33.1,2.2,16.0*,21.7,-7.8,1.6
CCC(NC(=O)c1ccc2nc(Cc3ccc(OC)cc3)oc2c1)c1ccncc1 (stereo not given),29.9,0.2,15.4*,1.3,-14.1,4.6
CC(C)(C)S(=O)(=O)N1Cc2ccc(CO)cc2[C@H]1CCO,-3.6,4.2,-0.1,-5.8,6.3,0.1
